Measurements as given in PubChem BioAssay (Tox21).
Results filed as inconclusive are left out. A call without a number means that no potency is given here. Values without a mark were called inactive. Activity calls are given as the source filed them. Calls follow the shape of the dose curve; as a rule, active = well fitted cell-killing curve with a large enough effect in the repeat runs; inconclusive = weak or mixed curves, or effect the other way; inactive = no such curve, though single readings can be large or run the other way.

Experiment: qHTS assay to identify small molecule antagonists of the vitamin D receptor (VDR) signaling pathway - cell viability counter screen (AID 743225); also: nearly all actives have a fitted effect of over 50% in size
Details: VDR-bla HEK293T viability, CellTiter-Glo luminescence, 16 h; series mostly up to 61 µM
Excerpt: U.S. Tox21 Program National Center for Advancing Translational Sciences [NCATS] NIH Chemical Genomics Center [NCGC] U.S. Environmental Protection Agency [EPA] National Institutes of Environmental Health Sciences [NIEHS] National Toxicology Program [NTP] U.S. Food and Drug Administration [FDA] Tox21 Assay Overview: The vitamin D receptor (VDR), a member of nuclear hormone receptor superfamily, plays a critical role in calcium homeostasis and bone metabolism. It is also involved in cell differentiation and growth, and thrombogenicity. To identify the compounds that inhibit VDR signaling, the VDR-UAS-bla HEK 293T cell line (Invitrogen, Carlsbad, CA, USA) containing a beta-lactamase reporter gene under the control of an upstream activator sequence (UAS) was used to screen the Tox21 10K compound library. The cytotoxicity of the Tox21 compound library against the VDR-bla cell line was tested in parallel by measuring the cell viability using CellTiter-Glo assay (Promega, Madison, WI) in the same wells.
Tox21 Assay Protocol Summary: VDR-bla cells were dispensed at 2,000 cells/5 uL of assay medium per well into black wall/clear-bottom 1536-well plates using a Multidrop Combi (Thermo Fisher Scientific, Waltham, MA) dispenser. After the assay plates were incubated at a 37C and 5% CO2 for 4 h, 23 nL of compounds dissolved in DMSO, positive controls or DMSO only was transferred to the assay plate by a Pintool station (Kalypsys, San Diego, CA), followed by addition of 1 uL of 1-alpha, 25-Dihydroxy Vitamin D3 (3 nM, final concentration in the wells) using a Bioraptr Flying Reagent Dispenser (FRD) workstation (Beckman Coulter, Indianapolis, IN). The plates were incubated at 37C and 5% CO2 for 16 h, and then 1 uL of LiveBLAzerTM B/G FRET substrate was added using a Bioraptr FRD. The plates were incubated at room temperature for 2 h and fluorescence intensity was measured by an Envision plate reader (PerkinElmer, Shelton, CT). For cell viability readout that measures cytotoxicity, 3 ul/well of CellTiter-Glo reagent was added into the assay plates using a Bioraptr FRD. After 30 min incubation at room temperature, the luminescence intensity in the plates was measured using a ViewLux plate reader (PerkinElmer).

Compound	Potency	viability change, negative = cytotoxic
C/C=C/C=C/CO	inactive	
CCO[Si](CCCCl)(OCC)OCC	inactive	
Cc1oc(-c2ccccc2)nc1CCOc1cccc2c1ccn2CCC(=O)O	inactive	
CN1CCC(=C2c3ccccc3Sc3ccccc32)CC1	inactive	
Nc1cc(C(=O)O)c(O)c(S(=O)(=O)O)c1	inactive	
O=C(O)C(S)C(S)C(=O)O (stereo not given)	inactive	
Nc1c(CC(=O)O)cccc1C(=O)c1ccc(Br)cc1	inactive	
Nc1ccccc1S(=O)(=O)c1ccccc1	inactive	
CN(C)C(=O)NC1(c2ccccc2)CCN(CC[C@@]2(c3ccc(F)c(F)c3)CN(C(=O)c3ccccc3)CCO2)CC1	inactive	
CC1OC(=O)C(C)OC1=O (stereo not given)	inactive	
CNC(=O)CN(CCN(CCN(CC(=O)[O-])CC(=O)NC)CC(=O)[O-])CC(=O)[O-].O.[Gd+3]	inactive	
CCCCC(=O)OCC(=O)[C@H]1[C@H](C)C[C@H]2[C@@H]3C[C@H](F)C4=CC(=O)C=C[C@]4(C)[C@@]3(F)[C@@H](O)C[C@@]21C	inactive	
CCCCC/C=C\C/C=C\CCCCCCCC(=O)NC(C)c1ccccc1 (stereo not given)	inactive	
O=C1OC(CN2CCOCC2)CN1/N=C/c1ccc([N+](=O)[O-])o1 (stereo not given)	inactive	
CC(C)Cc1ccc(C(C)C(=O)OCc2ccccn2)cc1 (stereo not given)	inactive	
CCOC(=O)Cc1cccc2ccccc12	inactive	
COc1cc(Cl)c(OC)cc1N	inactive	
CCN(CC)c1ccc(C(=C2C=CC(=[N+](CC)CC)C=C2)c2cc(S(=O)(=O)O)ccc2S(=O)(=O)[O-])cc1	inactive	
CC(=O)[O][Al]	inactive	
Brc1c2ccccc2c(Br)c2ccccc12		-26.5% [at 6.95 µM]

Compound	Potency	viability change, negative = cytotoxic
CC(=O)NO	inactive	
CC(C)(COC(=O)c1ccccc1)COC(=O)c1ccccc1	inactive	
O=C(O)c1ccc(S(=O)(=O)O)cc1C(=O)O	inactive	
COc1ccc(S(=O)(=O)N2C(=O)[C@@](c3ccccc3OC)(N3C[C@H](O)C[C@H]3C(=O)N(C)C)c3cc(Cl)ccc32)c(OC)c1	inactive	
O=[N+]([O-])c1ccc(NCCO)c(OCCO)c1	inactive	
CN1CCN(C(c2ccccc2)c2ccccc2)CC1	inactive	
NCC(=O)O	inactive	
O=CC1CC=CCC1 (stereo not given)	inactive	
CCCCCC[C@@H](O)C/C=C\CCCCCCCC(=O)OC	inactive	
Cn1c(=O)cc(Oc2ccc(F)cc2F)c2cnc(NCC(C)(C)O)nc21	inactive	
C=C1[C@H]2CC[C@@H]3[C@H]2C(C)(C)CCC[C@]13C	inactive	
Nc1cccc([N+](=O)[O-])c1	inactive	
NCCCN1CCOCC1	inactive	
Cc1ncc(CO)c(C=O)c1O	inactive	
C[C@@H]1C[C@H]2[C@@H]3CCC4=CC(=O)C=C[C@]4(C)[C@@]3(F)[C@@H](O)C[C@]2(C)[C@@]1(O)C(=O)COC(=O)c1ccncc1	inactive	
C=CCOC(=O)CCC1CCCCC1	inactive	
CCOCC(O)COc1ccc(NC(=O)CC[S+](C)C)cc1 (stereo not given)	inactive	
CCC(C)c1cc(C(C)(C)C)c(O)c(C(C)(C)C)c1 (stereo not given)	inactive	
C=CCOc1ccccc1OCC(O)CNC(C)C (stereo not given)	inactive	
Nc1ccc([N+](=O)[O-])c(C(F)(F)F)c1	inactive	
